This is an account of results in PubChem BioAssay (Tox21).

Unmarked numbers belong to inactive results. Calls of active or inactive are those of the source. Unless noted, the call rests on the fitted dose curve; in most records, active means well fitted curve in the direction sought with a large enough effect in the repeat runs; inconclusive means weak or mixed curves; inactive means no such curve, though single readings can be large; an effect the other way counts as inactive or inconclusive.

Assay [1] is described as follows: qHTS assay to identify small molecule antagonists of the glucocorticoid receptor (GR) signaling pathway - cell viability counter screen (AID 720693). Further: nearly all actives have a fitted effect of over 55% in size. Further: potency means the concentration at half of the fitted maximal effect. A general note: In qHTS, concentration-response curves come from the screen itself.
Assay [2] is described as follows: qHTS assay for identifying genotoxic compounds that show differential cytotoxicity against isogenic chicken DT40 cell lines with known DNA damage response pathways - Rev3 mutant cell line (AID 743014). Further: nearly all actives have a fitted effect of over 55% in size. Further: potency means the concentration at half of the fitted maximal effect.
The nature of assay [3]: qHTS assay for identifying genotoxic compounds that show differential cytotoxicity against isogenic chicken DT40 cell lines with known DNA damage response pathways - Rad54/Ku70 mutant cell line (AID 743015). Further: nearly all actives have a fitted effect of over 60% in size. Further: potency means the concentration at half of the fitted maximal effect.
In assay [4] the target is Androgen receptor (Homo sapiens) (UniProt P10275). The assay can be described thus: qHTS assay to identify small molecule antagonists of the androgen receptor (AR) signaling pathway (AID 743035; active means well fitted inhibition curve with a large enough effect in the signal ratio in the repeat runs, not every such curve was filed as active; inconclusive means weak or mixed curves, or effect the other way; inactive means no such curve, though single readings can be large or run the other way; the % refers to the signal ratio; further: potency means the concentration at half of the fitted maximal effect). The procedure, abridged:
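In this cell-based reporter screen, compounds were tested in concentration series against R1881-activated HEK293 cells expressing beta-lactamase under UAS control; after 16 h at 37C, FRET substrate was added and fluorescence read 2 h later.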

Assay [5] shares this target. Nature of the assay: qHTS assay to identify small molecule agonists of the androgen receptor (AR) signaling pathway using the MDA cell line (AID 743040; further: on the % scale 0 is the no-effect control and ±100 the full control effect; nearly all actives have a fitted effect of over 20% in size). The procedure, abridged: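 Testing was done with the MDA-kb2 AR-luc line, a human breast carcinoma stably transfected with MMTV-luciferase containing AR and GR response elements. Cells were exposed 16 h at 37C before ONE-Glo luminescence detection.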

Assay [6] can be described thus: qHTS assay to identify small molecule antagonists of the androgen receptor (AR) signaling pathway using the MDA cell line - cell viability counter screen (AID 743041; further: on the % scale 0 is the no-effect control and ±100 the full control effect; nearly all actives have a fitted effect of over 45% in size). The gist of the method:
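Compound exposure lasted 16 h at 37C in MDA-kb2 AR-luc cells stimulated with R1881. Protease-based CellTiter-Fluor reagent was applied for the final 30 min and fluorescence measured.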

Assay [7] has as its target Androgen receptor (Homo sapiens) (UniProt P10275). The assay can be described thus: qHTS assay to identify small molecule antagonists of the androgen receptor (AR) signaling pathway using the MDA cell line (AID 743042; further: on the % scale 0 is the no-effect control and ±100 the full control effect; nearly all actives have a fitted effect of over 55% in size). The procedure, abridged: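 MDA-kb2 breast carcinoma cells carrying MMTV-luciferase (AR/GR responsive) were co-treated with compounds and the agonist R1881 for 16 h at 37C. Inhibition read as ONE-Glo luminescence; CellTiter-Fluor fluorescence measured in parallel for cytotoxicity.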

Assay [8] can be described thus: qHTS assay to identify small molecule antagonists of the thyroid receptor (TR) signaling pathway - cell viability counter screen (AID 743064). Further: nearly all actives have a fitted effect of over 50% in size. Further: potency means the concentration at half of the fitted maximal effect. The gist of the method:
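Compounds were tested on GH3.TRE-Luc cells in the presence of T3 at 1 nM final. Following 23.5 h at 37 °C, cell viability was quantified by CellTiter-Fluor.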

A short description of assay [9]: qHTS assay to identify small molecule antagonists of the thyroid receptor (TR) signaling pathway (AID 743065). Further: nearly all actives have a fitted effect of over 55% in size. Further: potency means the concentration at half of the fitted maximal effect. The procedure, abridged:
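GH3.TRE-Luc rat pituitary cells (two TREs driving luciferase) were dosed with compound, then stimulated with 1 nM T3 (final) for 23.5 h at 37 C. ONE-Glo luminescence was the read-out, with CellTiter-Fluor fluorescence as the cytotoxicity counter-screen.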

The subject of assay [10] is thyroid hormone receptor (rat, GH3 cells). The assay can be described thus: qHTS assay to identify small molecule agonists of the thyroid receptor (TR) signaling pathway (AID 743066; calls by dose curve; further: on the % scale 0 is the no-effect control and ±100 the full control effect).
The target of assay [11] is Aromatase (Homo sapiens) (UniProt P11511). Nature of the assay: qHTS assay to identify aromatase inhibitors (AID 743083). Further: nearly all actives have a fitted effect of over 55% in size. Further: potency means the concentration at half of the fitted maximal effect.
Sequence of Aromatase (Homo sapiens) (P11511 whole entry, looked up): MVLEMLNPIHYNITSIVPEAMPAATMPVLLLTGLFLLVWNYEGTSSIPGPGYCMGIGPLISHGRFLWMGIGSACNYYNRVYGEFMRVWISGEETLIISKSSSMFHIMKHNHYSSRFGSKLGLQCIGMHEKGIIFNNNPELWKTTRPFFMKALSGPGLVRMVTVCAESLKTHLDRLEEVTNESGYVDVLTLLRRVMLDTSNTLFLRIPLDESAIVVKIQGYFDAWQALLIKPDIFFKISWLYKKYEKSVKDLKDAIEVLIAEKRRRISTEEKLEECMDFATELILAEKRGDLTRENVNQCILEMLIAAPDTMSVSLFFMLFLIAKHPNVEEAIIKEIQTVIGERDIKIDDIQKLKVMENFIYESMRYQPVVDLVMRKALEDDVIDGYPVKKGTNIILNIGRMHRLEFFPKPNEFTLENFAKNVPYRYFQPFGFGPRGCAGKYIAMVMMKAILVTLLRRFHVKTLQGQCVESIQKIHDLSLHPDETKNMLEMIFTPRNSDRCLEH
A short description of assay [12]: qHTS assay to identify small molecule antagonists of the estrogen receptor alpha (ER-alpha) signaling pathway - cell viability counter screen (AID 743074; calls by dose curve; further: on the % scale 0 is the no-effect control and ±100 the full control effect; nearly all actives have a fitted effect of over 45% in size).
A short description of assay [13]: qHTS assay to identify small molecule antagonists of the estrogen receptor alpha (ER-alpha) signaling pathway using the BG1 cell line - cell viability counter screen (AID 743081).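 Further: compound given together with 17beta-estradiol as the ER stimulus; on the % scale 0 is the no-effect control and ±100 the full control effect; nearly all actives have a fitted effect of over 45% in size.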
Assay [14] concerns the target Estrogen receptor (Homo sapiens) (UniProt P03372). Nature of the assay: qHTS assay to identify small molecule antagonists of the estrogen receptor alpha (ER-alpha) signaling pathway (AID 743069; active means well fitted curve in the direction sought with a large enough effect in the signal ratio in the repeat runs, not every such curve was filed as active; inconclusive means weak or mixed curves, or effect the other way; inactive means no such curve, though single readings can be large or run the other way; the % refers to the signal ratio; further: potency means the concentration at half of the fitted maximal effect). The procedure, abridged:
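In this cell-based reporter format, GripTite HEK293 cells harbouring ER-alpha-UAS-bla were grown overnight with 2% charcoal-stripped FBS, dosed with DMSO-dissolved compounds, then challenged with 17beta-estradiol. After 18 hr at 37C, beta-lactamase activity was detected by FRET fluorescence.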

The target is the same in assay [15]. Nature of the assay: qHTS assay to identify small molecule agonists of the estrogen receptor alpha (ER-alpha) signaling pathway (AID 743075; calls by dose curve; further: on the % scale 0 is the no-effect control and ±100 the full control effect). Conditions: HEK293 ER-alpha-UAS-bla, beta-lactamase FRET ratio, 18 h; activation: at 70.1 µM (top of the series).
For assay [16] the target is unchanged. Nature of the assay: qHTS assay to identify small molecule agonists of the estrogen receptor alpha (ER-alpha) signaling pathway using the BG1 cell line (AID 743079). Further: nearly all actives have a fitted effect of over 20% in size. Further: potency means the concentration at half of the fitted maximal effect. On activation: on the % scale 0 is the no-effect control and ±100 the full control effect. Conditions: BG1Luc4E2 cells, ERE-luciferase agonist, 22 h.
The nature of assay [17]: qHTS assay to identify small molecule antagonists of the estrogen receptor alpha (ER-alpha) signaling pathway using the BG1 cell line (AID 743080; calls by dose curve;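 further: BG1 cells stimulated with 17beta-estradiol alongside compound; on the % scale 0 is the no-effect control and ±100 the full control effect; nearly all actives have a fitted effect of over 25% in size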). The gist of the method: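 Quantitative HTS on the Tox21 10K library: BG1 cells with endogenous ER-alpha and ERE-luciferase reporter, 17beta-estradiol stimulation, 21.5 h compound exposure, luminescence endpoint with parallel fluorescence cytotoxicity counter-read.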

Assay [18] is described as follows: qHTS assay to identify small molecule antagonists of the androgen receptor (AR) signaling pathway - cell viability counter screen (AID 743033; further: on the % scale 0 is the no-effect control and ±100 the full control effect; nearly all actives have a fitted effect of over 45% in size).

Sequence of Estrogen receptor (Homo sapiens) (P03372 whole entry, looked up): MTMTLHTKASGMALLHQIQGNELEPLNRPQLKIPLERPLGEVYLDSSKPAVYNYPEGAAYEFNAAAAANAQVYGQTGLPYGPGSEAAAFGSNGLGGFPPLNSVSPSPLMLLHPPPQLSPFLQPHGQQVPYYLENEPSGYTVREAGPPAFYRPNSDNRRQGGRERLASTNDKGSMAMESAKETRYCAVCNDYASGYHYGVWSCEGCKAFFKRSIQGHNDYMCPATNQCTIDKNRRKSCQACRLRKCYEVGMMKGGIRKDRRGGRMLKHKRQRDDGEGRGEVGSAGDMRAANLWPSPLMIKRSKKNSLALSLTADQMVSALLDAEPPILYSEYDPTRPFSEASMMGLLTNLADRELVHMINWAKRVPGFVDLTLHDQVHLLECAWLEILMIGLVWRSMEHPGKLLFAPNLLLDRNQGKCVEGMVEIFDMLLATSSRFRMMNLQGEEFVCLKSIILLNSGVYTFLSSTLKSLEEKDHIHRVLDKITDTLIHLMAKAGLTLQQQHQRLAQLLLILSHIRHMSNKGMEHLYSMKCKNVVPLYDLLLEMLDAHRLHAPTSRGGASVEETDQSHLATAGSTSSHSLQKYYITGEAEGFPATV
Sequence of Androgen receptor (Homo sapiens) (P10275 whole entry, looked up): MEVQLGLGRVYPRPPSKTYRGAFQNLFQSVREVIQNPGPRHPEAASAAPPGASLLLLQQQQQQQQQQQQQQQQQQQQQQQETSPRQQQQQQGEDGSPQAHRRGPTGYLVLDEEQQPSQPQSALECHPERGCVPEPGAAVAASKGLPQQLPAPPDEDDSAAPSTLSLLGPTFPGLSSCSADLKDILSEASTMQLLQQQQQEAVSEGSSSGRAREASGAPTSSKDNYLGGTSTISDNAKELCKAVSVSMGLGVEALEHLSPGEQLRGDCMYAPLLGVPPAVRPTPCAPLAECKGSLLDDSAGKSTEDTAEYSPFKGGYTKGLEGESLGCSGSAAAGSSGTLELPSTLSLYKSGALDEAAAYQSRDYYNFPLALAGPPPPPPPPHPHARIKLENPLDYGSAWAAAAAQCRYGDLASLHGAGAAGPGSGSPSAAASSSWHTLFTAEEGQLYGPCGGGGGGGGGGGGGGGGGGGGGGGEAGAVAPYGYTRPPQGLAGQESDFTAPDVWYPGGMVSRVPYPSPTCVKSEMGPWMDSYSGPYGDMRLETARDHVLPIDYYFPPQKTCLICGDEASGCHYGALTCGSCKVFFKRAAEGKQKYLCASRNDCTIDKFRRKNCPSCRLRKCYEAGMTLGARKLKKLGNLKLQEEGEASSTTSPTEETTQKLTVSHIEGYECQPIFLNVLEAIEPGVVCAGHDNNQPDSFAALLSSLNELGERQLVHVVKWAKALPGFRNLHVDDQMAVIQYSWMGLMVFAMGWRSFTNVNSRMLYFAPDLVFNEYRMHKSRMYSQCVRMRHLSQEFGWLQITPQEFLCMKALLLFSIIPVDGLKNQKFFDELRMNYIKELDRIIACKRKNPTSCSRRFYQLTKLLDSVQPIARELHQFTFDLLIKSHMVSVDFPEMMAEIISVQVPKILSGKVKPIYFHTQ

For the molecule `CCCCCCCC/C=C/CCCCCCCC1=NCCN1CCO`, the Potency was 49 µM (active) in assay [1]; 13.7 µM (active) in [2]; 13.7 µM (active) in assay [3]; 49 µM (active) in assay [4]; 21.7 µM (active) in assay [8]; 21.7 µM (active) in assay [9]. Also, the Potency in [11] is 48.6 µM (active). The Potency entry in [5], in [6], in [7] and in [10] was “inactive” in each case.
For the molecule `CCOC(=O)O[C@]1(C(=O)OCCl)CC[C@H]2[C@@H]3CCC4=CC(=O)C=C[C@]4(C)[C@H]3[C@@H](O)C[C@@]21C`, the Potency result in assay [1], in [2], in assay [3], in assay [6], in assay [8] and in assay [9] was “inactive” each time. The Potency entry in [10], in [12], in [13] and in assay [11] was “inactive” each time.
Regarding `O=CC=C(c1ccccc1)c1ccccc1`, the Potency result in assay [1], in assay [10], in assay [15] and in assay [13] was “inactive” throughout. Moreover, the Potency in assay [2] is 27.5 µM (active); in assay [3] it was 17.4 µM (active); in assay [8] it was 34.7 µM (active); in assay [9], 13.8 µM (active); in assay [14], 27.8 µM [inconclusive] (active). Further, in assay [16] (at 95 µM (top of the series)), the activation was -5.89%.
Consider `CCc1oc2ccccc2c1C(=O)c1cc(Br)c(O)c(Br)c1`, for which the Potency in assay [1] was 13.4 µM (active); in assay [9], 26.6 µM (active); in [14], 10.7 µM [inconclusive] (active). In addition, the Potency entry in assay [5], in assay [6], in assay [7], in [10], in assay [12] and in [15] was “inactive” in each case. Besides, the Potency result in assay [17], in [13] and in assay [11] was “inactive” in each case. Also, the activation in [16] (at 70.3 µM (top of the series)) was -23.9%.
On to `CCCCN(CCCC)C(=O)N(CCCC)CCCC`, for which the Potency entry in [1], in assay [18], in [6], in [10], in [12] and in assay [13] was “inactive” in each case.
For the molecule `O=Cc1cc(O)ccc1Br`, the Potency result in assay [1], in [18], in [6], in assay [10], in assay [14] and in [12] was “inactive” throughout. The Potency entry in [15], in assay [13] and in [11] was “inactive” in each case. The Potency in [16] is 31.1 µM (active).
For the molecule `O=C(c1ccc(F)cc1)C1CCN(CCn2c(=O)[nH]c3ccccc3c2=O)CC1`, the Potency result in [1], in assay [18], in assay [5], in assay [6], in [7] and in assay [8] was “inactive” in each case. The Potency result in assay [9], in assay [10], in assay [14], in assay [12], in assay [15] and in assay [17] was “inactive” throughout. Moreover, the Potency result in assay [13] and in [11] was “inactive” throughout. Further, the activation in assay [16] (at 70.3 µM (top of the series)) was 21.8%.
Consider `CSc1cnc(C)cn1`, for which the Potency result in [1], in [2], in [18], in assay [6], in [8] and in [9] was “inactive” throughout. In addition, the Potency result in assay [10], in assay [14], in assay [12], in [15], in assay [17] and in assay [13] was “inactive” each time. Further, the Potency result in assay [11] is “inactive”. For the same molecule, the activation in [16] (at 95 µM (top of the series)) was 0.548%.
